Most compounds without a hit are left out; they make up all but 17% or so of the library.
DT40 TDP1 CPT – growth inhibition of DT40 Tdp1-/-;hTDP1 cells with camptothecin (screen for TDP1 inhibitors) | chicken DT40 Tdp1-/-;hTDP1 cells + 20 nM CPT, ATP luminescence, 48 h | Potency, µM (doses to about 46.2 µM), inactives show top-dose activity change, negative = growth inhibition, actives largely listed as inhibitors | actives 12% (n = 420,000) | AID 686979; note: % is set by controls: 0 for no effect and ±100 for the full control effect; nearly all actives have a fitted effect of over 55% in size
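Cell growth measured by CellTiter-Glo luminescence after a minimum 48 h, 37 C compound exposure with 20 nM CPT in Tdp1-knockout DT40 cells stably expressing hTDP1, seeded 400/well; qHTS titration format.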
TDP1 block – blocks human tyrosyl-DNA phosphodiesterase 1; Q9NUW8; recombinant TDP1, AlphaScreen DNA substrate cleavage; Potency, µM (top dose mostly 130 µM), for inactives: top-dose activity change, negative = inhibition, usual class: inhibitors; actives 0.28% (n = 350,000); AID 485290; note: % is set by controls: 0 for no effect and ±100 for the full control effect; nearly all actives have a fitted effect of over 40% in size
Target sequence (Q9NUW8 whole entry, looked up): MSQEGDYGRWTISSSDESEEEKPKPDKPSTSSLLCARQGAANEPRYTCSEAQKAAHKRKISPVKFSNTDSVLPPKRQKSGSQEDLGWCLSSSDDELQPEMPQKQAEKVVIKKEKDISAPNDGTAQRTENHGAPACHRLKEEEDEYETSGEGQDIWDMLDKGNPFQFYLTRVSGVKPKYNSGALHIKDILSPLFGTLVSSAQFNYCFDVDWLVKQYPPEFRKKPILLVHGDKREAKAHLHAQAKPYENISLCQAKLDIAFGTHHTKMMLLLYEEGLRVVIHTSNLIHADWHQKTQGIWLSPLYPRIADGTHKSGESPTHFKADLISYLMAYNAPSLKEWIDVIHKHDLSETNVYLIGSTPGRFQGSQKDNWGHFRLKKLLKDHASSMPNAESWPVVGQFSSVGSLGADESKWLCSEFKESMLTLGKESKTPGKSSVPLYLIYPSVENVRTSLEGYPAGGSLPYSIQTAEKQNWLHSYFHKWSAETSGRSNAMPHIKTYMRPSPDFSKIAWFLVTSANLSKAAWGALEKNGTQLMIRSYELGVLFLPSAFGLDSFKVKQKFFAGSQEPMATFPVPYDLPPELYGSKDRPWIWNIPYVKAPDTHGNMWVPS
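Signal: AlphaScreen proximity between streptavidin donor and anti-FITC acceptor beads on intact substrate. Reaction: Tdp1 1 nM, substrate 15 nM final, 5 min RT after 15 min compound preincubation.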
ClpP mod – qHTS Assay for Activators of ClpP; purified B. subtilis ClpP, FRET peptide cleavage, 20 min; Potency, µM (highest dose often 57.5 µM), without a hit: at the highest dose activity change, negative = active; actives 1.9% (n = 340,000); active = well fitted falling curve with a large enough effect; inconclusive = small, poorly fitted or top-dose-only effect; inactive = no such curve, though single readings can be large or run the other way; note: the source files actives as falling curves though it sought activators and does not explain the sign; nearly all actives have a fitted effect of over 65% in size
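ClpP 10 microg/mL final, pH 8 Tris/KCl buffer with BSA, glycerol, Tween-20; compound pinned in; FRET-FV substrate; RT 20 min; Ex320/Em430; ΔFRET vs ADEP 5.8 microM, DMSO, no enzyme.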
TDP1 cell noCPT – qHTS for Inhibitors of human tyrosyl-DNA phosphodiesterase 1 (TDP1): qHTS in cells in absence of CPT | DT40 Tdp1-/- hTDP1 cells, no CPT, ATP luminescence, 48 h | Potency, µM (top dose mostly 46.2 µM), inactives show at the highest dose activity change, negative = growth inhibition, hits mostly inhibitors | actives 15% (n = 420,000); note: % is set by controls: 0 for no effect and ±100 for the full control effect; nearly all actives have a fitted effect of over 55% in size
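Chicken DT40 Tdp1-/- cells stably complemented with human TDP1 were seeded at 400 cells/well with DMSO in place of 20 nM camptothecin. After compound pinning, cells grew at least 48 hr at 37 °C; viability read by CellTiter-Glo luminescence.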
* marks the source's active call; other numbers are inactive results; [ ] = dose if it differs, or a comment. Unless noted, calls come from the whole dose curve; as a rule, active = well fitted curve in the direction sought with a large enough effect; inconclusive = small, poorly fitted or top-dose-only effect, or another doubt; inactive = no such curve, though single readings can be large; an effect the other way counts as inactive or inconclusive. Potency is the fitted concentration of half-maximal effect.

C=CCC[C@H](Cc1ccc(F)cc1)C(=O)O[C@H](CNC(=O)[C@@H](CC=C)CC(=O)N(CCO)Cc1ccccc1)c1ccccc1 was read as DT40 TDP1 CPT inconclusive, TDP1 block 0%, ClpP mod 1% and TDP1 cell noCPT 23µM*.
`CC1CC(NS(=O)(=O)c2cccs2)CC(C)(C)C1` (centres undefined) gave DT40 TDP1 CPT -28%, TDP1 block 4%, ClpP mod -2% and TDP1 cell noCPT inconclusive.
CC1CCC(C(C)C)C(OC(=O)C[n+]2cc(-c3ccc(Cl)cc3)n3c2CCC3)C1 (centres undefined) was read as DT40 TDP1 CPT 2.9µM*, ClpP mod 0% and TDP1 cell noCPT 2.3µM*.
Screening Cc1[nH]c2ccccc2c1C(=O)C(C)OC(=O)c1ccc([N+](=O)[O-])o1 (centres undefined) returned DT40 TDP1 CPT inconclusive, TDP1 block 9% and TDP1 cell noCPT 16µM*.
`COC(=O)[C@@]1(Cc2ccccc2)[C@H]2c3cc(C(=O)N4CCCC4)n(C)c3C[C@H]2CN1C(=O)c1ccccc1` gave TDP1 block 7%.
`CCN(CC(=O)Nc1c(F)cccc1F)C(=O)c1ccc(N2CCCC2=O)cc1` gave DT40 TDP1 CPT 5%, TDP1 block -4% and TDP1 cell noCPT -1%.
`Cc1noc(C)c1CSc1nc2sc3c(c2c(=O)n1C)CCCC3` gave DT40 TDP1 CPT 12µM*, TDP1 block 8%, ClpP mod 1% and TDP1 cell noCPT inconclusive.
Screening CC(CNC(=O)c1cc(COc2ccc3ncccc3c2)on1)c1ccccc1 (centres undefined) returned DT40 TDP1 CPT 16µM*, TDP1 block 2%, ClpP mod -5% and TDP1 cell noCPT 12µM*.
For COc1ccc(-n2cnc3c(sc4nc(N5CCOCC5)c5c(c43)CCCC5)c2=O)cc1 the results were DT40 TDP1 CPT 18µM*, TDP1 block -1%, ClpP mod -1% and TDP1 cell noCPT 23µM*.
Screening Cc1cc(=O)c(C(=O)O)c(C)n1-c1ccccc1 returned DT40 TDP1 CPT 2%, ClpP mod 0% and TDP1 cell noCPT 0%.
COc1cccc2cc(-c3nc(-c4ccccc4F)no3)c(=O)oc12 was read as DT40 TDP1 CPT -5%, TDP1 block 3%, ClpP mod 1% and TDP1 cell noCPT -28%.
Screening CCc1ccc(C(=O)c2cn(CC(=O)NCc3ccc(C)cc3)c3nc(C)ccc3c2=O)cc1 returned DT40 TDP1 CPT -8%, TDP1 block 5%, ClpP mod -3% and TDP1 cell noCPT 1%.
For O=C(CSc1nc2c([nH]c3ccccc32)c(=O)n1-c1cccc(Cl)c1)N1CCc2ccccc21 the results were DT40 TDP1 CPT inconclusive, TDP1 block -2%, ClpP mod -11% and TDP1 cell noCPT inconclusive.
COc1ccc(CCNC(=O)/C=C/c2ccco2)cc1 was read as DT40 TDP1 CPT 16µM*, ClpP mod -1% and TDP1 cell noCPT inconclusive.
`CCc1c(C)nc2ncnn2c1N1CCCC(C(=O)NCCc2ccc(OC)cc2)C1` (centres undefined) gave DT40 TDP1 CPT inconclusive, TDP1 block 2%, ClpP mod -1% and TDP1 cell noCPT inconclusive.
Screening Cc1ccc(C(=O)c2ccccc2C(=O)OCC(=O)N2CCCC2)cc1 returned DT40 TDP1 CPT -6%, TDP1 block 0% and TDP1 cell noCPT -1%.
For Cc1ccccc1C(=O)NCC(c1cccnc1)N1CCc2ccccc21 (centres undefined) the results were DT40 TDP1 CPT inconclusive, TDP1 block 3%, ClpP mod 1% and TDP1 cell noCPT 18µM*.
For Cc1cc(C)n(-c2nc3ccccc3nc2Nc2cc(Cl)ccc2C)n1 the results were DT40 TDP1 CPT -3%, TDP1 block -2%, ClpP mod 1% and TDP1 cell noCPT 6%.
Screening CCCCC/C=C\C/C=C\C/C=C\CCCCCCC(=O)O[C@H](COCCCCCCCCCCCCCCCC)COP(=O)([O-])OCC[N+](C)(C)C returned TDP1 block 4%.

Assay outcomes as filed in PubChem BioAssay.
